This note sets out measurements from the OligoGym collection.

Some targets named below: MAD2L2; MAF; MAFG; MACROD1; MAGEA2B; MAN1C1; MCM6; MEPCE; MIA; MFRP; MIB1; MFNG.
Holding throughout (assay): pooled miR-30 sensor sort-seq; sequence = guide strand
Conditions in all cases: shRNA
Also: reference of the scale not given here.

TATACTGATTCAGCTCCGGGTG registered a sensor-assay potency score (higher = more potent) with MAD2L2 of -0.735.
On the same count and under the same terms, under TTTCTCCACATCATTCTTCTCC stands -0.203.
With TTGAGGTGGTCGACTTGCTGCA, the sensor-assay potency score (higher = more potent) with MAF is -0.511.
Take TTAGCAATAAATACTGCGCAGG: the sensor-assay potency score (higher = more potent) with MAFG was -0.418.
In the experiment with MACROD1, TTTCGCCTCCTTCCAGTCGGTG returned a sensor-assay potency score (higher = more potent) of -1.53.
In the case of TTCCACGTAAAGCTGCATCTTT, the sensor-assay potency score (higher = more potent) with MAD2L2 is -0.0388.
The sequence TCCCTCTCGCGCACCAGCCTGG yielded a sensor-assay potency score (higher = more potent) in the experiment with MAF of -1.61.
On the same count and under the same terms, under TAGCCGGTCATCCAGTAGTAGT stands -1.7.
In the experiment with MAD2L2, TTGTACTTCTTGCGTTTCTGGA yielded a sensor-assay potency score (higher = more potent) of -0.29.
The sequence TTATATATCACAAACATACACT displayed a sensor-assay potency score (higher = more potent) in the experiment with MAFG of -0.989.
Take TTAGTGTATGGTGCAGGACTTT: the sensor-assay potency score (higher = more potent) with MAGEA2B was -1.05.
Consider TACTATTGTGATGACGCTGGTG, for which the sensor-assay potency score (higher = more potent) in the experiment with MAFG was determined as 0.19.
In the experiment with MAD2L2, TTTTAGTGGTATCAGCCGGGGG came in with a sensor-assay potency score (higher = more potent) of -1.07.
On to TATAATTAATTTAATAACTTTG, for which, in the experiment with MAFG, the sensor-assay potency score (higher = more potent) was -0.864.
On to TAGAAAGAAGCTCTGCTGCTTG, for which the sensor-assay potency score (higher = more potent) in the experiment with MAN1C1 stood at 0.252.
Sequence TAGAACATGATCATAGTGTGTG gave a sensor-assay potency score (higher = more potent) with MCM6 of 0.881.
In the experiment with MEPCE, TGATGTGTCCGCTCCATCCAAG gave a sensor-assay potency score (higher = more potent) of -1.38.
TTTGTCTGTCTTCACATCGACT: in the experiment with MIA, the sensor-assay potency score (higher = more potent) is -0.999.
On to TGGAACTGTAGTTCTATGCTGT, for which the sensor-assay potency score (higher = more potent) in the experiment with MFRP is -0.0204.
Same read-out and setting: to TGGTGTTGTAGCTCAGACCGAG belongs -0.523.
For the sequence TTCAACTACTGCTCGACACTGC, the sensor-assay potency score (higher = more potent) with MIB1 came to 0.708.
Sequence TTGGGCATAGGACCACCCCTGA registered a sensor-assay potency score (higher = more potent) with MIA of -1.13.
In the case of TATGCTGTCGTTCAACAGCAAG, in the experiment with MIB1, the sensor-assay potency score (higher = more potent) was -1.72.
In the experiment with MFRP, TGTCCTAAACAGCACAGCCAGC registered a sensor-assay potency score (higher = more potent) of -1.58.
Same read-out and setting: to TTGTCATCGCTGCCATCGGTGC belongs -1.66; to TACTGCTGCAGGTAGCTGGGAG, -0.172.
Regarding TTCCTTATGACACTTTGCCAGT, the sensor-assay potency score (higher = more potent) with MIB1 is -1.
Same read-out and setting: to TTAACTCATCAGAACTTCCAAC belongs -0.501; to ATTGGTATTATCCTTGTCCTTT, -0.409.
As for TTGCGATTGATGCAGAAGCCAG, in the experiment with MFNG, the sensor-assay potency score (higher = more potent) was -1.46.
